Menin-MLL TR inh = menin-MLL binding inhibition, Texas Red mutant peptide; 270,000 compounds, 0.23% hits; AID 1768; Potency, µM (highest dose often 61.6 µM), inactives show top-dose FP activity change, negative = inhibition, actives largely listed as inhibitors; O00255; Menin + Texas Red MLL mutant peptide, fluorescence polarization; active = well fitted inhibition curve with a large enough effect in the polarisation, with a control signal flat, not every such curve was filed as active; inconclusive = small, poorly fitted or top-dose-only effect, or effect the other way, or a change in a side signal; inactive = no such curve, though single readings can be large or run the other way; the % refers to the polarisation; also: potency is read from the fitted curve at half-maximal effect; % of control where 0% means no effect
Target sequence (O00255 whole entry, looked up): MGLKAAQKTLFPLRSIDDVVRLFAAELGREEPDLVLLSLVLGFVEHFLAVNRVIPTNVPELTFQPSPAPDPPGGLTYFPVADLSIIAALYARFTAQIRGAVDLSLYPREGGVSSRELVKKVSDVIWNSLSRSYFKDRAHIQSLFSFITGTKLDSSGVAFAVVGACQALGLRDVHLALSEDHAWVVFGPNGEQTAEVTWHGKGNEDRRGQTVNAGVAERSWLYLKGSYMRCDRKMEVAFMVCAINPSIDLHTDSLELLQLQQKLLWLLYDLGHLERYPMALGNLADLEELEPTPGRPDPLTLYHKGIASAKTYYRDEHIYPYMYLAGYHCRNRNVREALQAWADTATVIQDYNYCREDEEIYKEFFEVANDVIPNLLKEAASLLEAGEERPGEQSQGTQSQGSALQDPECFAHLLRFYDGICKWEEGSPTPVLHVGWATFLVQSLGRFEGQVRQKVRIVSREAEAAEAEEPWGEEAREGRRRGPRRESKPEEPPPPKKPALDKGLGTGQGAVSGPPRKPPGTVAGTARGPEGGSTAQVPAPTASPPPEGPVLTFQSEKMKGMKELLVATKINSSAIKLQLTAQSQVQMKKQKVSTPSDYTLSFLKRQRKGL
Menin-MLL FL inh = inhibitors of human menin-MLL interaction, wild-type MLL peptide; FP activity change, % at 61.4 µM; Fluorescence polarization, fluorescein-MLL peptide displacement from menin; 290,000 tested, under 10 active; active = well fitted curve in the direction sought with a large enough effect in the polarisation, not every such curve was filed as active; inconclusive = small, poorly fitted or top-dose-only effect, or effect the other way, or a change in a side signal; inactive = no such curve, though single readings can be large or run the other way; the % refers to the polarisation; also: % of control where 0% means no effect
GAA spleen mod = inhibitors or activators of human alpha-glucosidase in spleen homogenate. human spleen homogenate, 4-MU-alpha-glucoside fluorescence. Potency, µM (titrated, usually from 79.9 µM), for the others: top-dose activity change, negative = inhibition, usual class: inhibitors. 240,000 compounds, 0.006% hits. AID 2112;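 also: potency is read from the fitted curve at half-maximal effect; 0% = enzyme with vehicle and -100% = no enzyme basal signal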
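Enzyme source: human spleen homogenate, 1 ug/well. Buffer 50 mM citric acid/K phosphate pH 5.0, 0.01% Tween-20. 4-MU-alpha-glucoside 1 mM; 37 C x 40 min; NaOH/glycine stop; fluorescence.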
GAA glycogen = alters human alpha-glucosidase cleavage of glycogen; recombinant GAA, glycogen substrate, Amplex Red glucose oxidase fluorescence; Potency, µM (top dose mostly 76.4 µM), without a hit: at the top dose activity change, negative = inhibition, most hits filed as inhibitors; 300,000 compounds, 0.38% hits; AID 2100;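 also: potency is read from the fitted curve at half-maximal effect; 0% = full enzyme reaction and -100% = no-enzyme basal signal; the screen sought inhibitors and activators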
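Recombinant human alpha-glucosidase (4 nM final) hydrolysed bovine liver glycogen (30 ug) for 40 min at 37 C in pH 5.0 citrate/phosphate with 0.01% Tween-20. Released glucose detected by glucose oxidase/Amplex Red, Ex 573/Em 610 nm. Compounds up to 77 uM; AC50 from Hill fits.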
GAA inhib = inhibitors of human lysosomal alpha-glucosidase; 200,000 compounds, 0.005% hits; Potency, µM (doses to about 76.9 µM), without a hit: at the highest dose activity change, negative = inhibition, hits mostly inhibitors; AID 1466; P10253; purified human GAA, 4-MU-alpha-glucoside fluorescence;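 also: potency is read from the fitted curve at half-maximal effect; plate controls were uninhibited enzyme wells for no effect and no-enzyme background for full effect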
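AC50 values come from Hill fits of compound titrations (up to 77 uM) against 4 nM human enzyme. Substrate 4-methylumbelliferyl-alpha-D-pyranoside at 400 uM, pH 5.0 citrate buffer, 20 min room temperature; fluorescence Ex 365/Em 440 after alkaline stop.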
CXXC DNA block = inhibitors of human MLL CXXC domain-DNA interaction. MLL-CXXC / FITC-HOXA9 DNA fluorescence polarization. Potency, µM (highest dose often 115 µM), without a hit: at the highest dose activity change, negative = inhibition, most hits filed as inhibitors. 290,000 compounds, 0.037% hits. AID 2662; active = well fitted inhibition curve with a large enough effect in the polarisation, with a control signal flat, not every such curve was filed as active; inconclusive = small, poorly fitted or top-dose-only effect, or effect the other way, or a change in a side signal; inactive = no such curve, though single readings can be large or run the other way; the % refers to the polarisation; also: potency is read from the fitted curve at half-maximal effect
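Fluorescence polarization: 7 uM MLL-CXXC (stock) preincubated 5 min with compounds, then 50 nM fluorescein-HOX-A9 DNA (stock) added; 30 min ambient. Buffer 50 mM Tris-HCl pH 7.5, 50 mM NaCl, 1 mM DTT, 0.05% BSA.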
Active calls of the source: *; ? = inconclusive; / = not tested or not shown; ! = not active in a repeat; [ ] = another dose, or the depositor's remark. A selection: hits, their analogues and other compounds. The true share with any hit is near 0.45%. Unless noted, calls follow the shape of the dose curve; as a rule, active = well fitted curve in the direction sought with a large enough effect; inconclusive = small, poorly fitted or top-dose-only effect, or another doubt; inactive = no such curve, though single readings can be large; an effect the other way counts as inactive or inconclusive.

SMILES	Menin-MLL TR inh	Menin-MLL FL inh	GAA spleen mod	GAA glycogen	GAA inhib	CXXC DNA block
CC(C)c1ccc2c(c1)CCC1C(C)(CN)CCCC21C (stereo not given)	20µM*	-10	-1%	-6%	/	15%
CC1CCCC(NC(=O)Nc2cccs2)C1C (stereo not given)	/	7	-8%	14µM*	-22%	-3%
CCOc1ccc(NC(=O)c2cc(=O)c3cc(CC)ccc3o2)cc1	/	/	/	1%[76.3 µM]	/	/
COc1cc(/C=N/Nc2ccc(C(=O)O)cc2)ccc1O	12%	1	-4%	5.6µM*	-10%	-11%
CC(C)(C)c1cc(CNC2CS(=O)(=O)C[C@@H]2O)cc(C(C)(C)C)c1O (stereo not given in full)	-7%	2	4%	16µM*	7%	-3%
Cc1cccc(NNC(=O)C(=O)NNc2cccc(C)c2)c1	/	0	9%	?	/	-4%
Oc1ccc(/C=N/Nc2ccc(Cl)nn2)cc1O	?	-7	/	6.3µM*	/	28%
CCCCOC(=O)Cn1nnc2sc(-c3ccccc3)cc2c1=O	/	/	/	12%[76.3 µM]	/	/
CCn1c(C)nc2cc(-c3nc4n(n3)Cc3ccccc3-4)ccc21	28µM*	1	-12%	4%	0%	-9%
Cc1cn(C2OC(COC(=O)c3ccccc3)C(OC(=O)c3ccccc3)C2OC(=O)c2ccccc2)c(=O)[nH]c1=O (stereo not given)	-6%	1	-2%	-13%	-10%	-10%
Cc1ccc(C)c(NC(=O)C2CCCN(S(=O)(=O)c3cccc4nsnc34)C2)c1 (stereo not given)	/	/	/	-5%[76.3 µM]	/	/
COc1ccc(NC(=S)NNc2ccc(S(=O)(=O)Nc3ccccc3C(=O)O)cc2[N+](=O)[O-])cc1	/	1	-1%	25µM*	/	-4%
CCOc1cc(/C=C/c2cc(C(=O)O)c3ccccc3n2)ccc1OC	3%	19	0%	5%	3%	-4%
Cc1cc(N2CCCC2)ccc1/C=C1/C(=O)N(C)C(=S)N1C	22µM*	?	0%	0%	1%	?
Cc1cc(=O)n(-c2ccc(C(=O)O)cc2)[nH]1	-7%	-4	1%	-17%	3%	?
O=[N+]([O-])c1cc(-c2nnc(Nc3ccc(O)cc3)c3ccccc23)ccc1N1CCOCC1	-1%	-1	-1%	16µM*	-4%	3%
CC(=O)c1ccc2c3c(ccc(O)c13)CC2	5%	5	1%	31µM*	4%	-5%
CC(C)C1=Nc2cccc3cccc(c23)N1	4%	1	-3%	25µM*	?	1%
CC1N(C)c2cccc3cccc(c23)N1C	0%	-2	4%	12µM*	5%	10%
COc1cc(CNc2ccc(N3CCOCC3)cc2)cc(Br)c1OC	-9%	-1	-20%	45µM*	3%	-17%
CCOC(=O)CNc1c(-c2ccc(O)cc2)nc2ccc(Cl)cn12	17%	10	-7%	22µM*	9%	-3%
COc1cc(/C=C/c2nc3ccccc3s2)cc(OC)c1O	50%	?	-11%	18µM*	-10%	?
O=C(Nc1c(-c2ccccc2)nc2ccc(Cl)cn12)c1cccs1	-2%	2	-4%	5%	-5%	24%
O=C(N/N=C/c1ccc(O)cc1)c1ccncc1	?	1	/	-4%	/	19%
Cc1noc(C)c1-c1ccc2ncnc(NCc3ccc4c(c3)OCO4)c2c1	-13%	1	6%	/	/	/
SMILES	Menin-MLL TR inh	Menin-MLL FL inh	GAA spleen mod	GAA glycogen	GAA inhib	CXXC DNA block
C(=N\N1CCN(C2c3ccccc3-c3ccccc32)CC1)/c1cccnc1	-24%	5	-9%	-20%	-5%	3%
COC(=O)CC1Oc2cc3oc4c(c3cc2O1)C(=O)CC(C)(C)C4 (stereo not given)	-4%	1	3%	/	/	/
CCC(=O)Nc1c(-c2ccc3ccccc3c2)nc2ccccn12	-19%	0	/	-1%	/	12%
Cc1sc2nc(CN3CCN(c4ccc(O)cc4)CC3)[nH]c(=O)c2c1C	/	6	3%	16µM*	/	-4%
COc1cc(/C=N/Nc2ccccn2)ccc1O	/	-1	-4%	25µM*	/	-11%
O=C(Nc1ccc(Cl)c(Cl)c1)N(Cc1c[nH]c2ccccc12)C1CCCCC1	/	/	/	10%[76.3 µM]	/	/
CCCCOC(=O)c1c(N)n(-c2ccc(OC)cc2OC)c2nc3ccccc3nc12	/	/	/	-13%[76.3 µM]	/	/
O=C(O)/C=C/c1ccc(O)c(O)c1	-4%	?	?	7.9µM*	-9%[15.4 µM]	18%
Oc1ccc(-c2csc(-c3ccccc3)n2)cc1O	?	1	-8%	11µM*	-2%	-4%
C=C(C)C1CC=C(C)C(OC(C)=O)C1 (stereo not given)	/	/	-5%	/	/	/
Cc1cc(O)cc(C)c1Cl	-6%	-2	-7%	/	/	3%
O=C(COc1ccc2ccccc2c1)N1CCNCC1	/	/	/	-4%	/	1%
COC(=O)c1ccccc1S(=O)(=O)N1CCc2nc(-c3ccccc3)c3c(c2C1)CO[C@@H](C)C3	1%[11.7 µM]	6[11.7 µM]	-4%[17.4 µM]	/	/	/
C[C@@H]1O[C@@H](Oc2c(-c3cc(O)c(O)c(O)c3)oc3cc(O)cc(O)c3c2=O)[C@H](O)[C@H](O)[C@H]1O	7%	0	-2%	3.2µM*	-3%[15.4 µM]	-4%
CCCCNc1c(C(=O)OCC)c(C)nc2c1cnn2CC	40µM*!	9	-7%	/	/	7%
COCCCNC(=O)CCCCn1c(=O)c2ccccc2n(CC(=O)Nc2ccc(C)cc2C)c1=O	/	/	/	-9%[76.3 µM]	/	/
Cc1ccc(C=C2C(=O)c3ccccc3C2=O)o1	24%	8	-6%	7%	-10%	0%
CC[N+](CC)(CC)CC[C@](O)(c1ccccc1)C1CCCCC1	-2%[24.8 µM]	-5[24.8 µM]	0%[29.1 µM]	/	/	-8%[51.4 µM]
O=C(O)c1cccc(-c2ccc(/C=N/Nc3nn[nH]n3)o2)c1	27%	0	-8%	1.8µM*	-8%	-8%
Cc1cccc(Nc2ncc(NC(=O)c3cccc(F)c3)c(Nc3cccc(C)c3)n2)c1	/	/	/	14%[76.3 µM]	/	/
COc1cc(/C=N\Nc2nc3ccccc3[nH]2)cc(OC)c1OC	?	?	5%	16µM*	0%	-11%
CCOC(=O)c1c(C)n(C)c2ccc(O)c(CN(C)C)c12	?	5	-13%	25µM*	-8%	-5%
C[C@H]1Cc2c(-c3ccccc3)nc3c(c2CO1)CN(C(=O)C1CCCCC1)CC3	-17%[11.7 µM]	1[11.7 µM]	-2%[17.4 µM]	/	/	/
O=c1c(OC2OC(CO)C(O)C(O)C2O)c(-c2ccc(O)c(O)c2)oc2cc(O)cc(O)c12 (stereo not given)	0%	0	-1%	13µM*	-1%[15.4 µM]	6%
COC(=O)CC1C2(C)CC34OC5(C)O[C@@]6(C7/C(=C(/OC)C(C)C)C(=O)OC(c8ccoc8)[C@@]7(C)C(OC(=O)C(C)C)C(OC)[C@]6(O5)[C@@]13C)C(OC)[C@]4(OC)C2OC(C)=O (stereo not given in full)	-6%	3	7%	/	/	/

Assay outcomes deposited in PubChem BioAssay by National Center for Advancing Translational Sciences (NCATS).
